Most compounds without a hit are left out; they make up all but 1.6% or so of the library.
gsp antagonist = gsp mutant antagonism. gsp-mutant cells, cAMP HTRF, 30 min. Potency, µM (titrated, usually from 76.9 µM), inactives show at the highest dose activity change, negative = inhibition, most hits filed as inhibitors. actives 0.4% (n = 340,000). AID 624288; calls by dose curve; cell line not stated here;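 further: intracellular cAMP measured with PDE inhibitor Ro 20-1724 present during compound exposure; on the % scale 0 is the no-effect control and ±100 the full control effect; nearly all actives have a fitted effect of over 65% in size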
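HTRF cAMP read-out (cAMP-d2 plus anti-cAMP antibody-K in lysis buffer, 30 min RT). Before lysis, cells are exposed to compounds with […] for 30 min at 37C in DPBS containing Ca/Mg, BSA and Tween 20.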
Mito fusion act = inhibitors of mitochondrial division or activators of mitochondrial fusion. S. cerevisiae fusion-defective mutant growth rescue, CellTiterGlo 48 h. Potency, µM (doses to about 46.1 µM), for inactives: top-dose growth rescue (activation), most hits filed as activators. actives 0.23% (n = 320,000); further: % of control where 0% means no effect; nearly all actives have a fitted effect of over 45% in size
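Luminescent cell viability in 1536-well qHTS format served as the measure of rescued growth in ts fusion-mutant S. cerevisiae cultured on non-fermentable YPEG for 48 hours at 37C.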
gsp ag = activates gsp, the McCune-Albright syndrome mutation | Potency, µM (top dose mostly 76.9 µM), inactives show at the top dose activation (cAMP increase), hits mostly activators | actives 0.13% (n = 340,000) | gsp mutant cells, cAMP HTRF, 30 min; active means well fitted activation curve with a large enough effect; inconclusive means small, poorly fitted or top-dose-only effect, or another doubt; inactive means no such curve, though single readings can be large or run the other way; cell line not stated here;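 further: phosphodiesterase inhibitor Ro 20-1724 added with compounds to block cAMP breakdown; nearly all actives have a fitted effect of over 60% in size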
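Cells stably selected in G418 were plated at 2000/well, grown 16-24 hr, then given compounds in DMSO with the PDE inhibitor […] (300 uM solution added) for 30 min at 37C; cAMP was read by HTRF.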
FUS yeast rescue = suppressors of FUS proteinopathy in yeast. actives 0.24% (n = 390,000). S. cerevisiae FUS-expressing, growth rescue, OD600, 24 h. Potency, µM (titrated, usually from 76.6 µM), usual class: activators;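 further: plate controls were DMSO vehicle for no effect and reference control for full effect; nearly all actives have a fitted effect of over 55% in size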
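Read-out: OD at 600 nm after 24hr at 30C, reporting rescue of FUS-induced yeast toxicity. Cells at OD 0.005 in galactose (2%) minimal medium; compounds tested in a dilution series; CP55940 titration from 92uM final as control.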
ALOX12 inh = blocks human arachidonate 12S-lipoxygenase; P18054; AID 1671190; Potency, µM (highest dose often 108 µM), inactives show at the top dose activity change, negative = inhibition, hits mostly inhibitors; actives 1.1% (n = 580,000); purified 12hLO, xylenol orange hydroperoxide absorbance; further: on the % scale 0 is the no-effect control and ±100 the full control effect
Target sequence (P18054 whole entry, looked up): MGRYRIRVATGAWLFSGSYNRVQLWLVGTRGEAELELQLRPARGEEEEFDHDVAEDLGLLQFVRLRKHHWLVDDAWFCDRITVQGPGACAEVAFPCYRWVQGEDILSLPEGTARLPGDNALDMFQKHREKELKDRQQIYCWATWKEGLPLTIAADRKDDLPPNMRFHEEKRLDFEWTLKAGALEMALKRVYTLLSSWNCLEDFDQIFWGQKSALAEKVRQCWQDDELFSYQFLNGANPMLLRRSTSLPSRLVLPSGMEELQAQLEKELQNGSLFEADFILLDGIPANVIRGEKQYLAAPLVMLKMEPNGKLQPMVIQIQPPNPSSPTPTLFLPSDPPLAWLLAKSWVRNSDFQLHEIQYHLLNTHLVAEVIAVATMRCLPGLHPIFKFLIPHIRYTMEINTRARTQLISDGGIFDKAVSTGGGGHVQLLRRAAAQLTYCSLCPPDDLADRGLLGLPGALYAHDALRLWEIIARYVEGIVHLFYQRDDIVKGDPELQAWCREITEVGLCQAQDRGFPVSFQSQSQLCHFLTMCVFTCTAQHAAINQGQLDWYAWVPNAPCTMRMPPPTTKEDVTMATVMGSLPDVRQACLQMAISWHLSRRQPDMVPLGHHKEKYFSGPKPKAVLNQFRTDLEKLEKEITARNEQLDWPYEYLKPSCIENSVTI
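Purified human 12hLO (150 nM final) in 25 mM Hepes, 0.01% Triton X-100, pH 7.0 was preincubated 15 min at room temperature with compound. Then 40 uM arachidonic acid was added, 30 min. Hydroperoxide was read by Fe-XO absorbance ratio 573/405 nm.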
Starred values were filed as active, the others as inactive; i = inactive; u = inconclusive; x = no result shown; [ ] = another dose, or the depositor's remark. Unless noted, the call rests on the fitted dose curve; in most records, active means well fitted curve in the direction sought with a large enough effect; inconclusive means small, poorly fitted or top-dose-only effect, or another doubt; inactive means no such curve, though single readings can be large; an effect the other way counts as inactive or inconclusive. Potency means the concentration at half of the fitted maximal effect.

SMILES	gsp antagonist	Mito fusion act	gsp ag	FUS yeast rescue	ALOX12 inh
O=C(CN1CCOCC1)N1c2ccccc2Sc2ccccc21	-12.7%	-3.5%	9.7%	i	4.7%
CN(C)/C=C/C(=O)c1cnc(-c2ccc(Cl)cc2)s1	7.3%	-3.4%	-7.6%[15.4 µM]	i	31.6µM*
CC(C(=O)NC1CCCC1)N(C(=O)Cn1nnc(-c2ccc(F)cc2)n1)c1ccccc1F (stereo not given)	-22.5%	7.08µM*	4.4%[15.4 µM]	i	-0.8%
COc1ccc(C(=O)NCc2coc(-c3cccs3)n2)c(O)c1	x	x	x	x	37.7%
N#Cc1cccc(/C=C2\CSc3ccccc3C2=O)c1	x	x	x	x	39.8µM*
Cc1nc2c3cccnc3nn2c(C)c1CCC(=O)NCc1ccc(Cl)cc1	x	x	x	x	-3.9%
Cc1ccc2c(CC(=O)OCC(=O)c3ccc4c(c3)OCO4)coc2c1	x	x	x	x	40.8%
CCOc1ccc(C(=O)CCC(=O)OCC(=O)c2ccccc2Br)cc1	x	x	x	x	4.0%
COCCOC(=O)c1[nH]c2c(c1C)C(=O)CC(c1cc(OC)ccc1OC)C2 (stereo not given)	9.2%	2.2%	-11.9%	i	4.3%[57.4 µM]
COc1ccc(Cl)cc1C(=O)Nc1ccc(NC(C)=O)cc1	35.5µM*	-1.2%	-13.6%	i	u
CN1CC(=O)N(C2CCNCC2)Cc2c1ncnc2N(C)Cc1ccc(F)cc1	x	x	x	x	8.91µM*
Cc1ccc(SCCN2CCN(Cc3ccccc3)CC2)cc1	7.6%	u	14.4%	i	u
CCNc1ncc2nc(CCc3ccccc3)c(=O)n(C[C@H]3CCCO3)c2n1	x	x	x	x	7.08µM*
CCn1c(SCC(=O)Nc2ccc(C)cc2F)nnc1C(C)NC(=O)c1ccco1 (stereo not given)	x	x	x	x	-0.3%
NS(=O)(=O)c1ccc(N/N=C/C=C/c2ccccc2[N+](=O)[O-])c([N+](=O)[O-])c1	x	x	x	x	-27.9%
COc1ccc(C(OCC(O)CNCCc2ccc(S(N)(=O)=O)cc2)c2ccc(OC)cc2)cc1 (stereo not given)	-2.1%	10.9%	8.6%[15.4 µM]	i	0.0%
COc1cc(CNn2nnnc2N)cc(Br)c1OCC(=O)NC(C)(C)C	6.0%	-4.2%	-19.2%	i	16.9%
Cc1cccc(-n2cnc(C(=O)O)c2)n1	2.6%	14.1µM*	-0.6%	i	-9.7%
O=C(Cc1cccc2ccccc12)Nc1ccccc1C(=O)O	u	1.2%	-28.7%	i	0.0%
OCCNc1nc(-c2ccsc2)nc2ccccc12	x	x	x	x	13.1%
COC(=O)c1ccc2nc(-c3ccco3)c(Cc3ccccc3)n2c1	x	x	x	u	39.8µM*
O=C(CN(CC(=O)Nc1ccc(F)cc1)CC(=O)Nc1ccc(F)cc1)Nc1ccc(F)cc1	x	x	x	x	12.6µM*
Cc1ccc(-n2nc3ccc(N)cc3n2)cc1Cl	16.8%	3.4%	4.7%	i	0.0%
CCS(=O)(=O)C1=NN2C(=N)/C(=C\c3ccc(OC(=O)c4ccco4)c(Br)c3)C(=O)N=C2S1	x	-15.0%	x	x	x
COc1ccccc1NC(=O)Nc1nc(CC(=O)NCc2c(F)cccc2F)cs1	-17.1%	-3.3%	4.2%	i	-6.8%
SMILES	gsp antagonist	Mito fusion act	gsp ag	FUS yeast rescue	ALOX12 inh
COc1ccc(NC(=O)N(C)C[C@H]2Oc3c(NC(=O)c4nc5ccccc5s4)cccc3C(=O)N([C@@H](C)CO)C[C@H]2C)cc1	u	x	x	15.8µM*	5.8%
CCCC(NC(=S)NCC1CCCO1)C12CC3CC(CC(C3)C1)C2 (stereo not given)	-13.9%	-2.1%	-20.8%	i	39.8µM*
COc1ccc(CCNC(=O)c2ccc([N+](=O)[O-])cc2Cl)cc1OC	-9.6%	x	-3.7%[15.4 µM]	i	127.1%
Cc1cccc(-c2nc3cc(NC(=O)/C=C/c4ccco4)ccc3o2)c1	x	x	x	x	11.2µM*
COc1ccccc1N1CCN(Cc2cc(Br)c(O)c3ncccc23)CC1	0.2%	1.6%	27.0%	i	35.5µM*
CSc1nc2ccccc2n1Cc1c(Cl)cccc1Cl	39.8µM*	29.2%	-5.8%	u	-19.6%
CCOc1cc(C(c2c(C)[nH][nH]c2=O)c2c(C)[nH][nH]c2=O)ccc1OC(=O)c1cccc([N+](=O)[O-])c1	1.5%	-2.8%	18.5%	35.5µM*	u
N#CC(C#N)=C1NC(N)=C(C#N)C(c2ccccc2)=C1C#N	x	0.8%	x	x	6.31µM*
Cc1nn2c(c1-c1ccccc1Oc1ccccc1)N(C(=O)Cc1cccc(F)c1)CCC2	x	x	x	x	-18.0%
COc1cccc(-c2nc(N3CCCCC3C)c3ccccc3n2)c1O (stereo not given)	-39.5%	12.6µM*	0.0%	i	0.0%
COc1ccc(-c2cccc(COc3cnc4c(ccn4CC(=O)O)c3)c2)c(C)c1	x	x	x	x	44.7µM*
O=C(CCc1ncc(-c2c(F)cccc2F)o1)NCc1ccco1	x	x	x	x	67.0%
COC(=O)c1ccc2nc(-c3cccc(Cl)c3)c(Cc3cccc(Cl)c3)n2c1	x	x	x	i	u
COc1cc(NC(=O)c2ccc3c(c2)NC(=O)CS3)c(OC)cc1Cl	x	x	x	x	-31.6%
NC(=S)Nc1ccc(Cl)c(Cl)c1	3.3%	2.4%	1.7%	i	u
CCNc1ncc2nc(C)c(=O)n(C[C@H]3CCCO3)c2n1	x	x	x	x	0.0%
CC1(C)CC(C(CC(=O)N2CCCC2)Cc2ccccc2)CCO1 (stereo not given)	50.1µM*	0.0%	-22.0%	i	22.2%
Fc1ccccc1-c1nc(N2CCCCCC2)c2ccccc2n1	x	x	x	x	5.3%
Cn1cc(C(=O)NCC2CN(Cc3cccc(OC(F)(F)F)c3)CC23CN(c2ccccc2)C3)cn1 (stereo not given)	x	x	x	x	25.8%
COc1ccc(CN2C(=O)c3cccnc3C2Nc2cc(Cl)ccc2OC)cc1 (stereo not given)	-6.2%	14.4%	19.0%	i	12.6µM*
COc1ccccc1-n1cnc2cc(C(=O)NC3CC(C)(C)NC(C)(C)C3)ccc2c1=O	x	x	x	x	4.6%
COc1cccc(CN2C(=O)CCCCC2C(=O)NCCCN2CCc3ccccc3C2)c1 (stereo not given)	x	x	x	x	11.4%
COc1ccc(C2C3=C(N=C4SCC(=O)N42)c2ccccc2CC3)cc1OC (stereo not given)	2.3%	1.0%	-4.3%	35.5µM*	18.5%
Cc1nc2c(C(=O)NCCC(C)C)c[nH]n2c(=O)c1Cc1ccccc1F	20µM*	-9.0%	-18.6%	i	-2.6%
COc1ccc(C2=Nc3ccccc3N(C(=O)c3ccc(C(F)(F)F)cc3)C2C(=O)NCc2ccccc2)cc1 (stereo not given)	x	x	x	22.4µM*	u
SMILES	gsp antagonist	Mito fusion act	gsp ag	FUS yeast rescue	ALOX12 inh
COc1cccc(/C=C/c2nc(C#N)c(N3CCCC3)o2)c1	x	x	x	x	-10.4%
Cc1ccc(-c2ccnc(=S)[nH]2)cc1C	x	x	x	x	2.51µM*
CN1C(=O)C(n2ccc3ccccc32)c2cc(Cl)ccc21 (stereo not given)	x	x	x	x	-13.8%
Cc1ccc(NC(=O)CN2C(=O)CCc3cc(S(=O)(=O)N4CCCC4)ccc32)cc1F	x	x	x	x	-23.3%
CC(C)c1ccc(CCNC(=S)Nc2ccc(Cl)cc2Cl)cc1	x	x	x	x	14.1µM*
CCN(Cc1ccc2c(c1)OCO2)C(=O)CSc1ncnc2sccc12	11.4%	8.6%	0.4%	i	u
O=C(O)c1cccc(NC(=S)NCc2ccccc2)c1	4.2%	-0.5%	-1.8%[15.4 µM]	i	u
Oc1c(CN2CCOCC2)ccc2ccccc12	-7.1%	-0.7%	-8.8%	i	44.7µM*
CCCn1c(N)c(N(CCOC)C(=O)c2cccnc2OCC)c(=O)[nH]c1=O	x	x	x	x	15.8µM*
